Sfp PPTase inh = qHTS Assay for Inhibitors of Bacillus subtilis Sfp phosphopantetheinyl transferase (PPTase) | 4'-phosphopantetheinyl transferase ffp (Bacillus subtilis), Q9F4F7 | Biochemical Sfp PPTase activity, qHTS | Potency, µM, for inactives: largest response in the series, negative = inhibition, most hits filed as inhibitors | 310,000 compounds, 3.5% hits | AID 1490, 2009;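 further: the enzyme is Sfp with the accession as filed and its product quenches rhodamine fluorescence; potency means the concentration at half of the fitted maximal effect; 0% = enzyme reaction without inhibitor and -100% = no enzyme wells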
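Sfp 15 nM + cpd, 15 min RT; start w/ rhodamine-CoA 5 uM, BHQ-2-YbbR 12.5 uM (final); 50 mM Hepes pH 7.6, 10 mM MgCl2, 0.01% NP-40, 0.01% BSA; read 525/598 nm at 0 and 30 min.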
G9a block = qHTS Assay for Inhibitors of Histone Lysine Methyltransferase G9a; 350,000 compounds, 8.8% hits; G9a H3K9 monomethylation, AlphaScreen, 2 h; Potency, µM (highest dose often 102 µM), for inactives: at the top dose activity, negative = inhibition, actives largely listed as inhibitors; AID 504332, 2011; Histone-lysine N-methyltransferase EHMT2 (Homo sapiens), Q96KQ7; further: potency means the concentration at half of the fitted maximal effect; on the % scale 0 is the no-effect control and ±100 the full control effect; nearly all actives have a fitted effect of over 75% in size
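AlphaScreen read-out: biotin-H3K9 peptide (500 nM) methylation by 20 nM enzyme with 20 uM SAM, 2 h at room temperature after 15 min compound preincubation; anti-monomethyl H3K9 antibody plus donor/acceptor beads, 10 min dark.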
miR-21 act = qHTS Assay for Modulators of miRNAs and/orActivators of miR-21. 340,000 tested, under 10 active. Potency, µM (top dose mostly 38.3 µM), for inactives: at the highest dose activity change, positive = activation, most hits filed as activators. HeLa miR-21 FLuc reporter, luciferase, 48 h. AID 2288, 2010;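 further: % of control where 0% means no effect; miR-21 action dims this reporter so a rising signal means less miR-21 action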
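Compounds were titrated across several concentrations (up to approximately 40 uM) and incubated 48 hours with HeLa miR-21-FLuc reporter cells (miR-21 target sequence downstream of FLuc, endogenous miR-21). Readout was firefly luciferase luminescence after lytic detection reagent.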
LMNA splice mod = qHTS Assay for Modulators of Lamin A Splicing; HeLa LMNA splicing GFP/RFP minigene ratio, 48 h; Potency, µM (highest dose often 46.1 µM), for the others: at the top dose ratio change, negative = inhibition, usual class: inhibitors; AID 1487, 2009; 200,000 compounds, 0.01% hits; active means well fitted inhibition curve with a large enough effect in the signal ratio, with a control signal flat, not every such curve was filed as active; inconclusive means small, poorly fitted or top-dose-only effect, or effect the other way, or a change in a side signal; the % refers to the signal ratio; further: potency means the concentration at half of the fitted maximal effect; on the % scale 0 is the no-effect control and ±100 the full control effect
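S3 HeLa stable clones carrying a lamin A-EGFP splicing minigene plus DsRed2 were seeded at 600 cells/well in Opti-MEM with 2% FBS, pin-dosed and incubated 48 h at 37°C. Acumen cytometry (488 nm) gave the GFP/RFP total-intensity ratio.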
ALDH1A1 block = qHTS Assay for Inhibitors of Aldehyde Dehydrogenase 1 (ALDH1A1); Purified ALDH1A1, NADH fluorescence, propionaldehyde substrate; Potency, µM (series often up to 75.3 µM), for inactives: at the top dose activity, negative = inhibition, usual class: inhibitors; 220,000 compounds, 7.3% hits; active means well fitted inhibition curve with a large enough effect, not every such curve was filed as active; inconclusive means small, poorly fitted or top-dose-only effect, or another doubt; inactive means no such curve, though single readings can be large or run the other way;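 further: potency means the concentration at half of the fitted maximal effect; plate controls were no enzyme wells and a reference inhibitor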
JMJD2E inh = qHTS Assay for Inhibitors of Human Jumonji Domain Containing 2E (JMJD2E) | 230,000 compounds, 1.6% hits | AID 2147, 2009 | JMJD2E catalytic domain, FDH-coupled NADH fluorescence (FDH is formaldehyde dehydrogenase) | Lysine-specific demethylase 4E (Homo sapiens), B2RXH2 | Potency, µM (highest dose often 57.1 µM), inactives show at the top dose activity change, negative = inhibition, actives largely listed as inhibitors; active means well fitted inhibition curve with a large enough effect, not every such curve was filed as active; inconclusive means small, poorly fitted or top-dose-only effect, or another doubt; inactive means no such curve, though single readings can be large or run the other way;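 further: potency means the concentration at half of the fitted maximal effect; 0% = wells with enzyme and -100% = buffer wells without enzyme; nearly all actives have a fitted effect of over 50% in size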
Target sequence (B2RXH2 1-337 limits assumed): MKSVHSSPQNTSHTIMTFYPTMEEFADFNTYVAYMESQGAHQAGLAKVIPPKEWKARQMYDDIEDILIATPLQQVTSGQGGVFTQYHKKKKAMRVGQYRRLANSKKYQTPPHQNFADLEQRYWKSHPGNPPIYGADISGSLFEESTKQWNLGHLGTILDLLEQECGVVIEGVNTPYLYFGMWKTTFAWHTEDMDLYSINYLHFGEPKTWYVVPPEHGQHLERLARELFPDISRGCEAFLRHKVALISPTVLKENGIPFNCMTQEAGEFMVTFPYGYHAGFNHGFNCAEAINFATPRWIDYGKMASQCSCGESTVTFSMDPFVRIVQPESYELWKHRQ
An asterisk follows results filed as active; u = inconclusive; x = no result given; ! = repeats disagree; [ ] = dose if it differs, or a comment. The list is not random: actives were taken first. Their share in the collection is about 13%. Unless noted, the call rests on the fitted dose curve; in most records, active means well fitted curve in the direction sought with a large enough effect; inconclusive means small, poorly fitted or top-dose-only effect, or another doubt; inactive means no such curve, though single readings can be large; an effect the other way counts as inactive or inconclusive.

SMILES	Sfp PPTase inh	G9a block	miR-21 act	LMNA splice mod	ALDH1A1 block	JMJD2E inh
COc1cccc(/C=N/Nc2nc3ccccc3n3cnnc23)c1O	18%	75%[59 µM]	-1%	u	u	28µM*
Cc1cc(C)nc(N(C#N)Cc2ccccc2C)n1	-8%	x	-14%	x	7%	-25%
O=C(COC(=O)c1ccc2c(c1)OCO2)NCc1ccc(Cl)cc1	1%	9%[59 µM]	-2%	6%	10%	-3%
CCOc1cc(/C=N/Nc2ccccc2Cl)ccc1OCC(=O)O	-24%	10µM*	-53%	1%	u	2%
CCNc1ncc2nc(CCc3ccccc3)c(=O)n(Cc3cccc(OC)c3)c2n1	0%	8%[0.501 µM]	x	u	u	x
COc1ccccc1NC(=O)c1cccc(S(=O)(=O)N2CCOCC2)c1	8%	14%[59 µM]	-6%	0%	5%	1%
O=c1c2c(-c3cccs3)csc2ncn1-c1ccc(Br)cc1	13%	-12%[12.7 µM]	-4%	15%	u	u
O=C(NCc1ccc2c(c1)OCO2)C1CCCN1C(=O)Nc1ccc(Cl)cc1 (stereo unspecified)	-3%	24%	-2%	x	x	x
COc1ccc(C(C)=O)cc1COc1ccc(-n2cnnn2)cc1	-4%	u	-13%	5%	3.5µM*	3%
COc1cc(NS(=O)(=O)c2ccc(NC(=S)Nc3ccccc3)cc2)nc(OC)n1	-1%	24%	2%	x	x	x
CCN1CCN(C(=O)C(C)Nc2ccc(OC)cc2OC)CC1 (stereo unspecified)	7%	45µM*	-1%	-14%[46 µM]	u	u
NS(=O)(=O)c1ccc(NC(=O)c2ccc3c(c2)OCO3)cc1	8%	u	-16%	x	x	x
CCOC(=O)C1=C(C)NC(=S)NC1c1ccc(OCC(=O)N2CCCCC2)cc1 (stereo unspecified)	-4%	-14%	0%	x	x	x
O=Cc1ccc(N2CCCCCC2)cc1	-6%	9%[59 µM]	3%	-11%	0.056µM*	-3%
COc1ccc(C(=O)Oc2cccnc2)cc1OC	-11%	-48%[12.7 µM]	-8%	12%	10µM*	u
Cc1ccc2[nH]cc(CCNC(=O)/C=C/c3ccco3)c2c1	6%	u	-1%	x	x	-5%
CCOc1c(Br)cc(CNc2ccc(N3CCOCC3)cc2)cc1OC	u	11µM*	14%	x	x	-20%
Nc1nnc(CCS(=O)(=O)c2cc(Cl)ccc2Cl)s1	-3%	u	-4%	-2%	25µM*	5%
COc1ccc(C(=O)NCc2cccnc2)cc1OC	-2%	24%[59 µM]	0%	11%	25µM*	12%
CCOC(=O)CC(=O)CSc1ncc(C(=O)OCC)c(N)n1	9%	1%[59 µM]	-9%	-7%	22µM*	0%
CN(C(=O)Cn1cnc2onc(-c3ccc(F)cc3)c2c1=O)c1ccccc1Cl	x	1%[59 µM]	-5%	3%[46 µM]	x	x
CC(O)/C=C/c1ccc2ccccc2n1 (stereo unspecified)	16%	20%[59 µM]	15%	u	-1%	-10%
C=CCNC(=S)NNC(=O)COc1ccc(Br)cc1	17%	32µM*	-12%	-7%	1%	14%
Clc1ccc(Cc2ccccn2)cc1	x	-14%[0.501 µM]	x	x	x	x
C[C@@H]1Cc2c(O)c(O)cc(O)c2C(=O)O1	-9%	-151%[59 µM]	4%	x	x	2µM*

Screening results: PubChem BioAssay, National Center for Advancing Translational Sciences (NCATS)
